Experiment in all cases: NCI-60 one-dose screen, 48 h (100 = growth as untreated, 0 = no growth, -100 = all killed)
Common to all, as to conditions: 10 µM unless noted

Experiment [1] relates to EKVX NSCLC.
Experiment [2] has as its system SN12C renal.
Experiment [3] concerns TK-10 renal.
For experiment [4], the system named is ACHN renal.
Experiment [5] has as its system CAKI-1 renal.
Experiment [6] deals with A498 renal.
The subject of experiment [7] is MOLT-4 leukemia.
For experiment [8], the system named is SR leukemia.
For experiment [9], the system named is OVCAR-8 ovarian.
Experiment [10] relates to OVCAR-5 ovarian.
The test system of experiment [11] is OVCAR-4 ovarian.
For experiment [12], the system named is IGROV1 ovarian.
Experiment [13] relates to OVCAR-3 ovarian.
The test system of experiment [14] is HS 578T breast.
Experiment [15] relates to T-47D breast.
Experiment [16] relates to UO-31 renal.
Experiment [17] concerns SK-OV-3 ovarian.
The subject of experiment [18] is NCI/ADR-RES ovarian.
In experiment [19] the test system is CCRF-CEM leukemia.
For experiment [20], the system named is RPMI-8226 leukemia.

Among the data in PubChem BioAssay (NCI) are growth values, retold here.

This is part of a sample that, as a whole, favours compounds with a hit. Of some 83,000 tested, about 20% had one in any assay.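 48-hour exposure, single concentration, 96-well plates; percent growth endpoint where 0 means no net growth. Active: below 10.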 A number with no mark means an inactive call. Activity calls are given as the source filed them.

For `COc1ccc(CNS(=O)(=O)/N=C2\NC(=O)NC2=C(Cl)Cl)cc1`, the growth in experiment [1] is 83.2%; in experiment [2], 20.7%; in experiment [3] it was 41.6%; in experiment [4] it was 32.7%; in experiment [5], 45.9%; in experiment [6], -9.6% (active). The growth in experiment [7] was 19%; in experiment [8], 20.5%; in experiment [9] it was 10.8%; in experiment [10], 37.2%; in experiment [11], 69.1%; in [12], 43.5%. Besides, the growth in [13] is 30%; in [14] it was 44%; in [15], 44%.

With `CN(C)c1ccc(/C=c2\sc3nc4ccccc4n3c2=O)cc1`, the growth was 87% in [1]; 99.2% in experiment [2]; 92.2% in experiment [16]; 98% in experiment [4]; 85.1% in experiment [6]; 103% in experiment [7]. For the same compound, the growth in experiment [8] was 99.7%; in experiment [9], 106%; in experiment [10], 102%; in experiment [11], 107%; in experiment [17] it was 124%; in experiment [12] it was 77.2%. In addition, the growth was 124% in experiment [13], 101% in [14], 107% in [18] and 83.8% in experiment [15].

In the case of `Clc1ccc2c(NCCCn3ccnc3)c3oc4ccc(Cl)cc4c3nc2c1`, the growth in experiment [1] was 46.7%; in [2] it was 79.3%; in experiment [4], 44.4%; in experiment [6], 45.9%; in [19], 57.2%; in experiment [7] it was 77%. For the same compound, the growth in experiment [20] is 82.8%; in experiment [9] it was 71.9%; in experiment [10], 86.7%; in experiment [11], 95.7%; in [17], 83.4%; in [12], 58.9%. Further, the growth is 98.8% in experiment [13], 91.1% in experiment [14], 74.1% in experiment [18] and 78.2% in [15].

As for `COc1cc(/C=C/C(=O)c2cc(OC)c(OC)c(OC)c2)ccc1OCc1ccc(F)cc1`, the growth was 51.2% in [1]; 67.9% in [2]; 64.8% in experiment [4]; 5.5% (active) in [19]; 46.2% in experiment [7]; 16.3% in [8]. Also, the growth was 15.4% in experiment [9]; 57.7% in [10]; 46.9% in [11]; 45.5% in [17]; 40.7% in experiment [12]; 38.2% in experiment [13]. Further, the growth was 89.7% in experiment [14], 20% in experiment [18] and 38.3% in experiment [15].

In the case of `[Cl][Ru].c1ccc(-c2cc(-c3ccccn3)nc(-c3ccccn3)c2)cc1.c1ccc(-c2ccnc3c2ccc2c(-c4ccccc4)ccnc23)cc1`, the growth in experiment [1] was 25.9%; in experiment [2] it was -22.5% (active); in experiment [4] it was 6% (active); in [5], -6.38% (active); in experiment [6], -20.2% (active); in experiment [7], -16.8% (active). Also, the growth was -41.8% (active) in [20]; -65.5% (active) in [9]; 18.3% in experiment [10]; 15.6% in experiment [11]; -12.1% (active) in experiment [17]; -59.2% (active) in experiment [12]. Further, the growth was -64.2% (active) in experiment [13], -15.1% (active) in experiment [14], 93.7% in [18] and -11.4% (active) in [15].

In the case of `Oc1c(Cl)cc(Cl)c2ccc(CN3CCCCC3)nc12`, the growth was 30.6% in experiment [1]; 42.9% in experiment [2]; 29.4% in experiment [4]; 36.2% in [5]; 49.9% in experiment [6]; 18.6% in experiment [19]. Also, the growth is 26.1% in [7]; 18.8% in experiment [8]; 38.1% in [20]; 23% in [9]; 55.7% in experiment [10]; 33.3% in experiment [11]. Moreover, the growth was 62.1% in experiment [17]; 33.9% in experiment [12]; 27.6% in [13]; 66.5% in experiment [14]; 19.3% in experiment [18]; 48.1% in experiment [15].

For the compound `N#Cc1c(-c2ccc(Cl)cc2)nc2c(-c3ccccc3)c(Nc3ccccc3)nn2c1N`, the growth in [1] is 60.6%; in [2], 77.5%; in [3], 139%; in experiment [4] it was 11%; in [5], 35.1%; in experiment [19] it was 67.9%. The growth in experiment [7] was 61%; in experiment [8], 36.9%; in experiment [20] it was 54.1%; in [9], 48.6%; in experiment [10], 67.4%; in experiment [11], -7.41% (active). Also, the growth was 42.7% in experiment [17]; 56.4% in experiment [12]; 58.4% in experiment [13]; 37.3% in experiment [14]; 38.9% in experiment [18]; 52.9% in experiment [15].

In the case of `Cn1ccnc1C(=O)/C=C/c1ccc(NC(=O)Nc2ccc(F)cc2)cc1`, the growth in experiment [1] was 39.3%; in experiment [2], 53.8%; in experiment [4], 49.5%; in [19], 12.6%; in experiment [7], 11.6%; in experiment [8], 3.97% (active). Moreover, the growth is 13.2% in experiment [20]; 15.8% in experiment [9]; 57.7% in [10]; 76.2% in [11]; 52.8% in experiment [17]; 43.1% in experiment [12]. The growth in [13] is 56.5%; in experiment [14], 17.6%; in [18] it was 43.8%; in [15] it was 42.8%.

For the compound `N#Cc1ccc(/C=N/NC(=O)c2[nH]c3ccc(Br)cc3c2-c2ccccc2)s1`, the growth in experiment [1] was 25%; in [2], 42.1%; in experiment [3], 102%; in experiment [4] it was 18.2%; in [5], 18.3%; in [19], 9.74% (active). The growth in experiment [7] was 4.12% (active); in experiment [8], 7.7% (active); in experiment [9], 2.33% (active); in experiment [10], 54.5%; in [11] it was 54.6%; in [17], 22.6%. The growth in experiment [12] is 17.3%; in experiment [13], 33.3%; in experiment [14] it was 23.3%; in experiment [18], 9.75% (active); in [15] it was 58.8%.
